Assay results reported in PubChem BioAssay.

These compounds were tested against Calmodulin-1 (Homo sapiens) (UniProt P0DP23) (assay: small molecules binding calmodulin-1 with EGTA – biochemical, small-molecule microarray, Cy5-labelled CALM1, profiling panel (AID 1111;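 also: labelled calmodulin applied in Tris saline Tween buffer holding calcium plus EGTA and DTT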)). Details: Cy5-CALM1 binding fluorescence, higher = more signal.

Row | SMILES | composite z-score
1 | CCCN1C(=O)[C@@]2(CCC(=O)OC(C)(C)C)N=C(c3ccc(OCCCO)cc3)O[C@H]2c2ccccc21 | 0.786
2 | O=C(O)[C@H]1C[C@H]2C(=O)NCC(=O)N2[C@H]1c1ccc(O)cc1 | -0.559
3 | CC(C)c1ccc(NN2C(C(O)c3ccc(N(C)C)cc3)C=CC3C(=O)N(c4ccccc4)C(=O)C32)cc1 (stereo not given) | 1.44
4 | CCC[C@@H]1C=C(C(=O)O)[C@H](c2ccc(C)cc2)N1S(=O)(=O)c1ccc(C)cc1 | 0.665
5 | CC(C)c1ccc(NN2C(C(O)c3c(F)cccc3Cl)C=CC3C(=O)N(c4ccccc4)C(=O)C32)cc1 (stereo not given) | 1.88
6 | CC(C)=CCCC(C)=CC(O)C1C=CC2C(=O)N(c3ccccc3)C(=O)C2N1Nc1ccccc1 (stereo not given) | 2.23
7 | COCC1=C2[C@@H](CCc3ccccc3)OB(O)C[C@@H]2[C@@H]2C(=O)N(Cc3ccccc3)C(=O)[C@@H]2C1 | -0.222
8 | COC(=O)[C@@]1(Cc2ccc(OC)cc2)[C@H]2c3cc(C(=O)N4CCCC4)n(CCc4c[nH]c5cc(F)ccc45)c3C[C@H]2CN1C(=O)c1ccccc1 | 2.73
9 | CC(C)N1CC=CC23O[C@@H]4C=CCOC(=O)[C@@H]4[C@H]2C(=O)N(CCO)[C@@H]3C1=O (stereo not given in full) | -0.248
10 | COC(=O)C(CC#Cc1ccc2c(c1)[C@]1(C(=O)N2)[C@H](c2ccc(OCCO)cc2)N2[C@H](c3ccccc3)[C@H](c3ccccc3)OC(=O)[C@H]2[C@@H]1C(=O)NC[C@H](O)c1ccccc1)C(=O)OC | 0.794
11 | CC(C)NC(=O)[C@@]1(Cc2ccccc2I)c2ccccc2C(=O)N(Cc2ccccc2)[C@H]1c1ccc(CO)cc1 | 0.447
12 | CCOC(=O)C[C@H]1[C@H](OC(=O)Cc2ccc3c(c2)OCO3)[C@@H](NC(=O)c2ccc(-c3ccccc3)cc2)c2cc(OCCCO)ccc2N1C(=O)c1ccccc1 | 0.326
13 | CC(c1ccccc1)C(O)C1C=CC2C(=O)NC(=O)C2N1Nc1ccccn1 (stereo not given) | -0.104
14 | COc1ccc(C#Cc2ccc3c(c2)[C@]2(C(=O)N3)[C@H](c3ccc(O)cc3)N3[C@H](c4ccccc4)[C@H](c4ccccc4)OC(=O)[C@H]3[C@@H]2C(=O)NC[C@H](O)c2ccccc2)cc1 | 0.199
15 | O=C1O[C@H](c2ccccc2)[C@H](c2ccccc2)N2[C@H]1[C@@H](C(=O)O)[C@]1(C(=O)Nc3ccc(C#CC4(O)CCCCCC4)cc31)[C@H]2c1ccc(OCCO)cc1 | 1.89
16 | NCCCCCCNC(=O)[C@H]1C[C@H]2C(=O)NCC(=O)N2[C@H]1c1cccc(OCCO)c1 | -0.0421
17 | C=CCOC(=O)[C@H]1[C@@H]2C(=O)O[C@@H](c3ccccc3)[C@@H](c3ccccc3)N2[C@@H](c2ccc(OCCOC(=O)[C@@H]3C[C@@H]4C(=O)NCC(=O)N4[C@@H]3c3ccc(O)cc3)cc2)[C@]12C(=O)Nc1ccccc12 | 0.325
18 | [N-]=[N+]=Nc1ccccc1C[C@]1(C(=O)NCCN2CCOCC2)N=C(c2ccc(OCCCO)cc2)O[C@H]1c1ccccc1 | 0.169

Row | SMILES | composite z-score
19 | CC(C)N1C(=O)C[C@@](C(=O)NCc2ccccc2)(c2ccc([N+](=O)[O-])cc2)[C@H]1c1ccc(CO)cc1 | -0.47
20 | O=C1OCCC/C=C\[C@H]2OC34C=CCN(Cn5nnc6ccccc65)C(=O)[C@H]3N(CCCCCO)C(=O)[C@@H]4C12 (stereo not given in full) | -0.709
21 | NCCCCCNC(=O)[C@H]1C[C@H]2C(=O)NCC(=O)N2[C@H]1c1cccc(OCCO)c1 | 0.828
22 | CN1C=C(C(=O)OCCS(C)(=O)=O)C(C(=O)OCCS(C)(=O)=O)=CC(CCCO)=CC1C1CC1 (stereo not given) | 0.0991
23 | COCCOC(=O)N1C(=O)[C@@]2(c3cc(C#CC4=CCCCC4)ccc31)[C@H](C(=O)NC[C@H](O)c1ccccc1)[C@H]1C(=O)O[C@H](c3ccccc3)[C@H](c3ccccc3)N1[C@@H]2c1ccc(O)cc1 | 1.1
24 | CCCCCCCCCCC(O)C1C=CC2C(=O)N(Cc3ccccc3)C(=O)C2N1n1cnnc1 (stereo not given) | 1.55
25 | Cc1ccccc1C(O)C1C=CC2C(=O)N(C)C(=O)C2N1N1CCCCC1 (stereo not given) | 0.8
26 | CC(=O)NCCCC[C@@H]1NC(=O)[C@@H]2C[C@H](C(=O)NCCCCCCNC(=O)CS)[C@H](c3ccc(O)cc3)N2C1=O | 0.725
27 | C=CCOC(=O)[C@H]1[C@@H]2C(=O)O[C@@H](c3ccccc3)[C@@H](c3ccccc3)N2[C@@H](c2ccc(OCCOC(=O)[C@@H]3C[C@@H]4C(=O)N5CCC[C@H]5C(=O)N4[C@@H]3c3ccc(O)cc3)cc2)[C@]12C(=O)Nc1ccccc12 | 0.823
28 | C=CCC(OC(C)=O)[C@@H]1[C@@H](N(Cc2ccc(-c3ccccc3)cc2)C(=O)Cc2ccc(OC)cc2)c2cc(OCCCO)ccc2N1C(=O)c1ccc2ccccc2n1 (stereo not given in full) | 0.143
29 | COC(=O)C(CC#Cc1ccc2c(c1)[C@]1(C(=O)N2)[C@H](C(=O)NC[C@H](O)c2ccccc2)[C@H]2C(=O)O[C@H](c3ccccc3)[C@H](c3ccccc3)N2[C@@H]1c1ccc(OCCO)cc1)C(=O)OC | 1.5
30 | COc1ccc(C(O)C2C=CC3C(=O)N(c4ccccc4)C(=O)C3N2Nc2ccc([N+](=O)[O-])cc2)cc1OCc1ccccc1 (stereo not given) | 0.804
31 | CC(=O)NCCCC[C@@H]1NC(=O)[C@@H]2C[C@H](C(=O)NCCCCN(C)C)[C@H](c3ccc(O)cc3)N2C1=O | -0.487
32 | CC(C)C(=C=CC[C@H](O)c1cccc(OCCO)c1)C[C@H](O)COCc1ccccc1 | -0.53
33 | CC(C)C(=C=CC[C@@H](O)c1ccccc1OCCO)C[C@@H](O)c1ccccn1 | -0.178
34 | O=C1O[C@@H](c2ccccc2)[C@@H](c2ccccc2)N2[C@@H](c3ccccc3OCCO)[C@]3(C(=O)Nc4ccc(C#CC5(O)CCCCCC5)cc43)[C@@H](C(=O)Nc3nc4ccccc4s3)[C@H]12 | 0.688
35 | C=CCN1C(=O)[C@]2(O[C@H](CCO)[C@@H]([Si](C)(C)c3ccc(OC)cc3)[C@@H]2C)c2cc(NC(=O)[C@H](C)O)ccc21 | 0.737
